SW480 rereplic = inducers of DNA re-replication in SW480 colon cancer cells; AID 624297; Potency, µM (series often up to 46.1 µM), for inactives: top-dose re-replication activation, actives largely listed as activators; 340,000 compounds, 1.8% hits; SW480 DNA re-replication, Hoechst DNA content imaging, 48 h; note: % of control where 0% means no effect; nearly all actives have a fitted effect of over 55% in size
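Quantitative HTS format with DMSO vehicle controls; 48 hr drug incubation at 37 C, then 40 min Hoechst staining and scanning imager measurement at 405 nm excitation.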
MCF10A rerep = DNA re-replication induction in MCF 10a cells; 350,000 compounds, 2.9% hits; Potency, µM (series often up to 46.1 µM), for the others: at the top dose activity, positive = re-replication, hits mostly activators; MCF 10A DNA re-replication, Hoechst nuclear intensity, 48 h; note: % of control where 0% means no effect; nearly all actives have a fitted effect of over 50% in size
KB-V1 cytotox = kills drug-selected multidrug resistant KB-V1 cells | KB-V1 MDR cells viability, CellTiter-Glo, 72 h | Potency, µM (highest dose often 46.1 µM), actives largely listed as cytotoxic | 400,000 compounds, 3.4% hits; note: % is set by controls: 0 for no effect and ±100 for the full control effect; nearly all actives have a fitted effect of over 60% in size
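qHTS viability screen in drug-selected KB-V1 MDR cells: 72 h compound treatment at 37 degrees C, ATP luminescence end point.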
KB-3-1 cytotox = KB-3-1 parental cell cytotoxicity; KB-3-1 viability, CellTiter-Glo ATP luminescence, 72 h; Potency, µM (highest dose often 46.1 µM), hits mostly cytotoxic; 400,000 compounds, 1.4% hits; AID 1347075; note: % is set by controls: 0 for no effect and ±100 for the full control effect; nearly all actives have a fitted effect of over 60% in size
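Cytotoxicity measured as CellTiter-Glo luminescence after 72 h at 37 C. Compound titrations were pinned onto drug-naive KB-3-1 parental adenocarcinoma cells grown in DMEM with 10% FBS, and normalized data fitted to concentration-response curves.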
12-LOX inh = blocks human arachidonate 12S-lipoxygenase | P18054 | purified 12hLO, xylenol orange hydroperoxide absorbance | Potency, µM (series often up to 108 µM), inactives show at the top dose activity change, negative = inhibition, usual class: inhibitors | 580,000 compounds, 1.1% hits | AID 1671190; note: % is set by controls: 0 for no effect and ±100 for the full control effect
Target sequence (P18054 whole entry, looked up): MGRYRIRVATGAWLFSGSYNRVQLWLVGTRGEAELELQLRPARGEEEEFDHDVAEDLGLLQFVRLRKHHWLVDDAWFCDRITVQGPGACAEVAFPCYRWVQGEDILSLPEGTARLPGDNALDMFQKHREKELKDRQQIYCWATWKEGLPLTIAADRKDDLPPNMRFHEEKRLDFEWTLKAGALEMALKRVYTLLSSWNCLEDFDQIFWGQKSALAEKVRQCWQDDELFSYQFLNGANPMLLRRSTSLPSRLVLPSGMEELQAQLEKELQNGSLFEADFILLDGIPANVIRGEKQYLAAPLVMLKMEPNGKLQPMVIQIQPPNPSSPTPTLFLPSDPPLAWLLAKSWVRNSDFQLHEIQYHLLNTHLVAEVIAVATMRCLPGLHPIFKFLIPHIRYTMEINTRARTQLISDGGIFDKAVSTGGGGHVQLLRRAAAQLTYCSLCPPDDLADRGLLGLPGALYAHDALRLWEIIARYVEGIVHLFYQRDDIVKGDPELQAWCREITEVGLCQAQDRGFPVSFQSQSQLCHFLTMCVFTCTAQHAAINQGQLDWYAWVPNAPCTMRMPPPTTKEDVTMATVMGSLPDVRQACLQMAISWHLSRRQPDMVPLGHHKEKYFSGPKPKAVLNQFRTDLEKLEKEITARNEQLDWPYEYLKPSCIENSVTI
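Purified human 12hLO (150 nM final) in 25 mM Hepes, 0.01% Triton X-100, pH 7.0 was preincubated 15 min at room temperature with compound. Then 40 uM arachidonic acid was added, 30 min. Hydroperoxide was read by Fe-XO absorbance ratio 573/405 nm.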
PINK1 modulator = PINK1 expression modulation | 410,000 compounds, 0.2% hits | PINK1 immunofluorescence, high-content cytometry, 24 h | Potency, µM (series often up to 76.6 µM), inactives show at the highest dose activation (PINK1 increase), actives largely listed as activators; active = well fitted activation curve with a large enough effect; inconclusive = small, poorly fitted or top-dose-only effect; cell line not stated here; note: % of control where 0% means no effect; nearly all actives have a fitted effect of over 65% in size
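PINK1 protein, normally rapidly degraded, was detected by immunofluorescence after 24 hour compound treatment of a stable cell line. Titration data (5 concentrations) came from laser-scanning cytometry, with CCCP-treated wells as controls.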
An asterisk follows results filed as active; ! = not active in a repeat; [ ] = dose if it differs, or a comment. Most compounds without a hit are left out; they make up all but 5.8% or so of the library. Unless noted, calls come from the whole dose curve; as a rule, active = well fitted curve in the direction sought with a large enough effect; inconclusive = small, poorly fitted or top-dose-only effect, or another doubt; inactive = no such curve, though single readings can be large; an effect the other way counts as inactive or inconclusive. Potency is the fitted concentration of half-maximal effect.

For OC(CCN1CCCCC1)(c1ccccc1)c1ccccc1 the results were SW480 rereplic -10%, MCF10A rerep 2%, KB-V1 cytotox inactive, KB-3-1 cytotox inactive, 12-LOX inh 8% and PINK1 modulator 0%.
Screening COc1ccccc1-c1cc(C(F)(F)F)nc(S(=O)(=O)CCCC(=O)O)n1 returned SW480 rereplic 3.5µM*, MCF10A rerep inconclusive, KB-V1 cytotox inactive, KB-3-1 cytotox inactive, 12-LOX inh 18% and PINK1 modulator 14%[38.3 µM].
COc1ccc(NC(=O)c2cc3ccccc3o2)cc1OC was read as SW480 rereplic -18%, MCF10A rerep -2%, KB-V1 cytotox inactive, KB-3-1 cytotox inactive, 12-LOX inh -5% and PINK1 modulator 0%.
Screening Cn1ccc2c(C(=O)NCc3cccnc3)nc(-c3ccccc3C(F)(F)F)cc21 returned 12-LOX inh 13%[176 µM].
`O=c1[nH]c2ccc(Br)cc2c(-c2ccccc2)c1CN1CCCCC1` gave 12-LOX inh 22µM*.
`O=C(O)Cc1sc(-c2ccccc2Cl)nc1-c1ccccc1` gave SW480 rereplic -14%, MCF10A rerep -9%, KB-V1 cytotox inactive, KB-3-1 cytotox inactive, 12-LOX inh 0% and PINK1 modulator 0%.
`C=Cc1ccc(Cn2c(C)c(C(=O)NCc3cccc(C)c3)sc2=O)cc1` gave KB-V1 cytotox inconclusive, KB-3-1 cytotox inactive, 12-LOX inh -14% and PINK1 modulator 0%.
Screening CCc1ccc2[nH]c(=O)c(C3C(C#N)=C(N)Oc4c3ccc3cccnc43)cc2c1 (configuration not stated) returned SW480 rereplic inconclusive, MCF10A rerep inconclusive, KB-V1 cytotox 2.3µM*, KB-3-1 cytotox inconclusive, 12-LOX inh -30% and PINK1 modulator 2%.
O=C(CNC(=O)c1cc(=O)[nH]c2ccccc12)NC1CC1 was read as 12-LOX inh 12%.
`COc1cccc(NC(=O)C(C)Sc2nnc(C3CC3)n2C2CC2)c1` (configuration not stated) gave SW480 rereplic -45%, MCF10A rerep 9%, KB-V1 cytotox inactive, KB-3-1 cytotox inactive, 12-LOX inh -70% and PINK1 modulator 2%.
For CC(NS(=O)(=O)c1cccc(Cl)c1)C(=O)Nc1ccc(-c2nc3ccccc3s2)cc1 (configuration not stated) the results were SW480 rereplic 7%, MCF10A rerep 12%, KB-V1 cytotox inconclusive, KB-3-1 cytotox inconclusive, 12-LOX inh 0% and PINK1 modulator 15%.
Screening CCNC(=O)NC(=O)C(C)OC(=O)Cc1c[nH]c2ccccc12 (configuration not stated) returned 12-LOX inh -16%.
Screening COC(=O)c1sccc1NC(=O)CN(C)NS(=O)(=O)c1ccc(F)cc1 returned SW480 rereplic 13µM*, MCF10A rerep inconclusive, KB-V1 cytotox inconclusive, KB-3-1 cytotox inactive, 12-LOX inh 32% and PINK1 modulator 6%.
For CC(=O)c1ccc(-n2nncc2C(C)(C)C)cc1 the results were SW480 rereplic 16%, MCF10A rerep 6%, KB-V1 cytotox inactive, KB-3-1 cytotox inactive, 12-LOX inh 7% and PINK1 modulator -1%[38.3 µM].
For COc1cc2c(OC(C)=O)c3c(c(-c4ccc5c(c4)OCO5)c2cc1OC)C(=O)OC3 the results were SW480 rereplic 6%, MCF10A rerep inconclusive, KB-V1 cytotox inconclusive, KB-3-1 cytotox 3.3µM*!, 12-LOX inh 4% and PINK1 modulator 1%.
`Cc1ccc(S(=O)(=O)Oc2ccccc2-c2ccccc2)cc1` gave SW480 rereplic 12µM*, MCF10A rerep 12µM*, KB-V1 cytotox inconclusive, KB-3-1 cytotox inconclusive, 12-LOX inh -1% and PINK1 modulator 3%.
